Bioassay records as filed in PubChem BioAssay.
Rab9 promoter act – activators of Rab9 promoter; 320,000 compounds, 2.8% hits; Potency, µM (highest dose often 9.22 µM), without a hit: at the highest dose activation, negative = inhibition, usual class: activators; Huh7 Rab9 promoter-luciferase reporter, luminescence, 24 h; further: % of control where 0% means no effect; nearly all actives have a fitted effect of over 60% in size
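Luminescence read-out: Huh7 cells stably expressing Rab9-luciferase, treated 24 h with compound at 37 °C, then lysed with luciferase reagent for 10 min at ambient before reading.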
SMN2 splice up – increases expression of the SMN2 splice variant; AID 1458; HEK293 SMN2-luciferase splicing reporter, luminescence, 30-36 h; Potency, µM (doses to about 46.1 µM), for inactives: at the highest dose activity change, positive = activation, actives largely listed as activators; 210,000 compounds, 2.8% hits; further: % of control where 0% means no effect; nearly all actives have a fitted effect of over 55% in size
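HEK293 cells carry an SMN2 minigene-luciferase reporter in which exon 7 inclusion puts luciferase in frame. Cells were seeded at 2000 cells/well, attached for 10-12 hours, then exposed to compounds for 30-36 hours at 37C before ONE-Glo luminescence.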
NPC1 promoter act – NPC1 promoter activation; Huh7 NPC1 promoter luciferase reporter, 24 h; Potency, µM (highest dose often 9.22 µM), for inactives: at the highest dose activation, hits mostly activators; 320,000 compounds, 2.4% hits; AID 485313; further: % of control where 0% means no effect; nearly all actives have a fitted effect of over 60% in size
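Stably transfected Huh7 (NPC1 promoter→luciferase), 1500 cells/well in Opti-MEM + 10% FBS, 2 h settle, then compound 24 h at 37 °C. Luminescence after 10 min with Amplite reagent.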
ELG1 DNA repair – inhibitors of ELG1-dependent DNA repair in HEK293T cells | Potency, µM (top dose mostly 46.1 µM), for inactives: at the top dose activity change, negative = inhibition, usual class: inhibitors | HEK293T ELG1-luciferase reporter, luminescence, 16 h; DNA damage induced by 5-fluorouridine | 330,000 compounds, 2.3% hits; further: on the % scale 0 is the no-effect control and ±100 the full control effect; nearly all actives have a fitted effect of over 55% in size
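Quantitative HTS, concentration-response format. 2,000 cells/well co-treated with 5-fluorouridine and compound, 16 hr in 5% CO2 at 37 °C; ONE-Glo luminescence read after 30 min.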
FLuc counter – firefly luciferase modulation, counter-screen for miR-21 project | P08659 | purified FLuc, Km substrates, luminescence inhibition | Potency, µM (doses to about 57.5 µM), for inactives: at the highest dose activity change, negative = inhibition, actives largely listed as inhibitors | 360,000 compounds, 6.9% hits | AID 588342;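 further: plate controls were vehicle for no effect and reference inhibitor for full effect; nearly all actives have a fitted effect of over 55% in size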
Target sequence (P08659 whole entry, looked up): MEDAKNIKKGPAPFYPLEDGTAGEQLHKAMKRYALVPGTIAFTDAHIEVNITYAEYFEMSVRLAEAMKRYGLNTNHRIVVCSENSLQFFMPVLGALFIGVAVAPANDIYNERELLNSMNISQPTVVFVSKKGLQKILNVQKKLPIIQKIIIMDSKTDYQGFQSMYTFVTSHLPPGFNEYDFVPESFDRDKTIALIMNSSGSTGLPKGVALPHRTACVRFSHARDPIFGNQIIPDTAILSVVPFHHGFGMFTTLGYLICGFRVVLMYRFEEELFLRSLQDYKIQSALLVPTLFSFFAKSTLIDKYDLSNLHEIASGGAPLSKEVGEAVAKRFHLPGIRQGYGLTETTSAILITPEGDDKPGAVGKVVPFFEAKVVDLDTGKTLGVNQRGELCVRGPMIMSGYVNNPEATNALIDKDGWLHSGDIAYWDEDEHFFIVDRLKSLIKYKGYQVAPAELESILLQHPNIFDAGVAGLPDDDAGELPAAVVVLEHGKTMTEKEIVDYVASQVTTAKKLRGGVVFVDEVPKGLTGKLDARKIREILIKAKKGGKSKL
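Purified P. pyralis luciferase, 10 nM final, with Km-level 10 uM D-luciferin and 10 uM ATP in 50 mM Tris acetate pH 7.5, 10 mM Mg acetate, 0.01% Tween-20, 0.05% BSA; 6-point qHTS titration about 60 µM downward; luminescence read.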
ELG1 genotox – induces genotoxicity in HEK293T cells with luciferase-tagged ELG1. 330,000 compounds, 1.3% hits. HEK293T ELG1-luciferase reporter, luminescence, 16 h. Potency, µM (highest dose often 46 µM), inactives show at the top dose activity change, positive = activation, most hits filed as activators; further: % of control where 0% means no effect; nearly all actives have a fitted effect of over 60% in size
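Genotoxicity was scored as increased ELG1-luciferase reporter signal, measured by ONE-Glo luminescence (30 min, room temperature). Compound or vehicle exposure of the HEK293T reporter cells lasted 16 hr at 37°C.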
Active calls of the source: *; ? = inconclusive; / = no result given; ! = repeats disagree; [ ] = dose if it differs, or a comment. The list is not random: actives were taken first. Their share in the collection is about 9.4%. The call rests on the fitted dose curve; in most records, active means well fitted curve in the direction sought with a large enough effect; inconclusive means small, poorly fitted or top-dose-only effect, or another doubt; inactive means no such curve, though single readings can be large; an effect the other way counts as inactive or inconclusive. Potency means the concentration at half of the fitted maximal effect.

SMILES | Rab9 promoter act | SMN2 splice up | NPC1 promoter act | ELG1 DNA repair | FLuc counter | ELG1 genotox
COC(=O)c1cc2nc(-c3ccccc3)cc(C)n2n1 | -1% | / | -1% | -7% | 0% | -2%
COc1ccc(/C=C/c2ccccc2)cc1[C@H]1[C@@H]2C=CCC[C@@]2(C)C(=O)N1Cc1ccccc1 | 0% | / | 0% | 0% | 13µM* | -1%
O=C(Nc1ccccc1C(=O)Nc1ccccc1C(=O)O)c1ccccc1 | 3% | / | -5% | 1% | 15µM* | -18%
COC(=O)CCSc1nc(N2CCOCC2)c2c(c1C#N)CC(C)(C)OC2 | -1% | / | -2% | ? | -11% | 0%
O=C(Nc1ccccc1)C(=O)Nc1ccc2c(c1)N(C(=O)C1CC1)CCC2 | 1.1µM* | / | 1.1µM* | ? | 3.4µM* | 1.6µM*
Cc1occc1-c1nnc(SCC(=O)N2CCN(c3ccccc3)CC2)n1C | 0% | -35% | -1% | ? | 4% | -10%
COCCN1C(=O)/C(=C/c2ccc(N3CCCC3)cc2)SC1=S | ? | 14% | ? | 18% | ? | 8%
COc1ccc2cc3cc(C(=O)N4CCCCC4C)oc3nc2c1 (configuration not stated) | 0.45µM* | / | 1.1µM* | ? | 3.4µM* | 2.3µM*
CCOc1ccccc1NC(=O)CN1C(=O)CC(c2ccc(OC)c(OC)c2)Sc2ccccc21 (configuration not stated) | / | 7% | / | / | -20% | /
Oc1ccc2ccccc2c1Cc1c(O)ccc2ccccc12 | / | -3%[9.22 µM] | / | / | / | /
CCOc1ccc(S(=O)(=O)Nc2nc3ccccc3nc2Nc2ccc(OC)cc2)cc1 | / | -6% | / | / | 13µM* | /
Cc1ccc(-c2noc(CNC(=O)c3ccc(Br)o3)n2)cc1 | / | -19% | / | / | 0% | /
Cc1nnc(NC(=O)c2ccc3c(c2)C(=O)N(CC2CCCO2)C3=O)s1 (configuration not stated) | 2% | -3% | -2% | ? | 5.4µM* | 7%
Cc1c(/C=N/NC(=O)CNc2ccccc2)c2ccccn2c1C(=O)c1ccncc1 | -2% | -13% | 1% | 18µM* | -13% | -6%
Cc1ccc2cccc(S(=O)(=O)Nc3ccc4c(c3)OCO4)c2n1 | -3% | 7.1µM* | -2% | 1% | 2% | 5%
CC(=O)c1ccc(NC(=O)CSc2nc(C3CCCC3)nc3c2c(=O)n(C)c(=O)n3C)cc1 | / | / | / | / | -3% | /
O=C(CSc1nc2ccc(NC(=O)C3CCCCC3)cc2s1)NCC1CCCO1 (configuration not stated) | 18% | -9% | 13% | 13µM* | 17µM* | -2%
c1ccc(CCc2nc(-c3ccccn3)no2)cc1 | 2.2µM* | 11µM* | 3.2µM* | ? | 13µM* | ?
COc1ccc(CN2C(=O)CS/C2=N/N=C/c2cccs2)cc1 | 11% | / | -16% | -12% | 17µM* | 13%
Cc1ccc(SCc2nc3ccccc3n2CC(=O)Nc2ccc(Cl)cc2)cc1 | -2% | 8% | 3% | 7.3µM* | ? | 12%
CCCC(=O)Nc1nnc(S(=O)(=O)N2CCCCCC2)s1 | -1% | / | -2% | -9% | 11µM*! | -3%
Cc1c(CC(=O)NCc2ccccc2Cl)c(=O)oc2cc(O)ccc12 | / | 3% | / | / | 21µM* | /
COc1cccc2[nH]c(C(=O)NN)c(N)c12 | -4% | / | 2% | ? | -20% | -6%
CC(=O)Oc1ccc2oc(/C=C/N(C)C)c([N+](=O)[O-])c2c1 | 20% | 0% | 28% | ? | 15µM* | ?
Cc1ccsc1CCN1C(=O)N(c2ccc(F)cc2)C(=O)C1CC(=O)Nc1ccccc1 (configuration not stated) | / | 8% | / | / | -14% | /
SMILES | Rab9 promoter act | SMN2 splice up | NPC1 promoter act | ELG1 DNA repair | FLuc counter | ELG1 genotox
COc1ccc(-n2c(C)cc(C(=O)COC(=O)Cn3cnc4ccccc43)c2C)cc1 | 1% | -52% | -1% | -18% | -12% | ?
COc1ccc(S(=O)(=O)c2c(O)c3ccc(C(=O)Nc4ccccc4F)cc3[nH]c2=O)cc1 | 4% | / | -4% | 0% | -17% | 0%[9.26 µM]
COc1ccccc1NS(=O)(=O)c1cccc(C(=O)N/N=C(\C)c2cccnc2)c1 | 2% | / | -1% | 0% | 2% | 1%
COc1ccc(N(Cc2cccs2)C(=O)COc2cc(C)c(Cl)c(C)c2)cc1 | / | / | / | / | -19% | /
COc1ccc(/C=C/c2nc(-c3ccccc3O)n[nH]2)cc1OC | ? | ? | ? | ? | 12µM* | ?
CC12CCC(=O)N1C(C(=O)NCCN1C(=O)S/C(=C\c3ccc(OC(F)F)cc3)C1=O)CS2 (configuration not stated) | -2% | / | 2% | ? | 0% | -12%
Cc1nc(-c2ccccc2)sc1-c1ccnn1C | 2.2µM* | 13µM* | ? | ? | 4.8µM* | ?
O=C(O)C(=O)/C(=C\c1ccsc1)c1ccc2ccccc2n1 | 21% | / | 18% | ? | ? | ?
CCOC(=O)c1sc2nc(C)cc(C)c2c1NC(=O)c1ccco1 | 1% | 3% | -4% | -9% | -1% | 0%
CC(CC(=O)Nc1ccc2c(c1)OCO2)c1ccccc1 (configuration not stated) | ? | / | 27% | ? | ? | 16%
COc1cc(C(=O)NCCOc2ccccc2)cc(OC)c1OC | -1%[1.84 µM] | / | 1% | 3% | -6% | 8%
COc1ccc(C(=O)CN2CCN(c3cc(C)nc4ccccc34)CC2)cc1 | -20% | / | -4% | 8.2µM* | 1% | -8%
Cc1nc2ccccc2nc1-c1ccc(N=[N+]([O-])c2ccc(-c3nc4ccccc4nc3C)cc2)cc1 | / | 2%[9.22 µM] | / | / | / | /
COc1ccc(OC)c(CNC(=O)Cn2nc(C)c3nn(-c4ccc(Cl)cc4)c(C)c3c2=O)c1 | / | / | / | / | 4% | /
COc1cccc2cc(-c3nc4ccccc4[nH]3)c(=O)oc12 | 2.2µM* | / | 1.4µM* | ? | 1.7µM* | ?
O=C(N/N=C/c1cn(-c2ccccc2)nc1-c1ccccc1)c1ccco1 | 16% | ? | 9% | -10% | -15% | -1%
Cc1cc(-c2ccc(C)c(S(=O)(=O)NC(c3cccs3)C(C)C)c2)on1 (configuration not stated) | / | / | / | / | -13% | /
